NADH coupling: inhibitors of enzymes used to reach an NAD/NADH endpoint; AID 774; 0.02% of 65,000 active; IC50, µM (doses to about 10 µM); coupled PK/LDH NADH assays, four targets;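 active means single-dose screening hits from any of four coupled enzyme assays that gave an IC50 when retested across doses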;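 further: the DPM-DC format reads NADH fluorescence rather than 340 nm absorbance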
Abs 340nm: absorbance at 340 nm; compound absorbance at 340 nm, fold over control; fold change at 10 µM; 65,000 tested, under 10 active; AID 708;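 active means at 10 µM dose, initial 340 nm absorbance at least 2 fold that of control wells; inactive means change under 2 fold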;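 further: initial absorbance extrapolated from kinetic A340 decline of NADH oxidation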
Autofluor 339: intrinsic fluorescence of library compounds, ex339/em460 – biochemical, MLSMR library, data from DPM-DC assay, artefact control, profiling panel | compound autofluorescence, ex339/em460 nm, NADH buffer; stronger effect = higher value; 1 = no-compound wells, NADH background | fluorescence fold increase at 10 µM | 5.5% of 65,000 active | AID 709;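 active means at 10 µM, mean starting fluorescence two-fold or more over control wells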;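 further: signal is the first read of a kinetic run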
DPM-DC inhibit: inhibitors of Streptococcus pneumoniae diphosphomevalonate decarboxylase; purified DPM-DC, PK/LDH coupled NADH fluorescence; 0.49% of 65,000 active; calls only at 10 µM;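 active means the 320 compounds with the highest percent inhibition in the single-dose primary screen, excluding strongly autofluorescent ones, cut at about 32% in these data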;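 further: kinetic rate of NADH fluorescence loss reporting ADP formed by the decarboxylase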
PMK inhibit: blocks S. pneumoniae phosphomevalonate kinase. inhibition, % at 10 µM. purified PMK, PK/LDH-coupled NADH absorbance 340 nm. AID 539. 0.49% of 65,000 active;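 active means top-ranked compounds by inhibition in the single 10 µM screen, taking a fixed number of the strongest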
Spn MK inh: inhibitors of Streptococcus pneumoniae mevalonate kinase. purified MK, PK/LDH-coupled NADH absorbance 340 nm. 0.48% of 65,000 active. inhibition, % at 10 µM. AID 555;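 active means ranked among the strongest by inhibition in the single 10 µM screen, a fixed top-ranked set picked for dose follow-up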
Each line names hits and unclear results; the compound was inactive in the other large screens. Rows were chosen to be rich in hits. Some 6.3% of all compounds tested hit in one or more screens of this group.

Cc1ccc(CN(Cc2cc3cc(C)ccc3[nH]c2=O)C(=O)N2CCOCC2)cc1	none
Nc1[nH]nc2nc(N3CCCC3)nc(-c3ccccc3)c12	none
CCOC(=O)CC1(CC(=O)OCC)NC(=O)c2c(C)sc(C(=O)OCC)c2N1	Autofluor 339 3 (not shown: DPM-DC inhibit)
Cc1ccc(S(=O)(=O)Cn2nnnc2CN2CCCC3(CCCCC3)C2)cc1	none
COC(=O)CN(c1ccc(F)cc1)S(=O)(=O)c1ccc2c(c1)OCCO2	none
Cc1cc(=O)oc2c(N)c(O)ccc12	none
Cc1c(C)c2cc(Cl)c(O)c(CN3CCN(C)CC3)c2oc1=O	Autofluor 339 2.3 (not shown: DPM-DC inhibit)
CC12C=CC3(CN(Cc4ccccc4)C(=O)C3C1C(=O)NCc1ccco1)O2 (configuration not stated)	none
O=C(O)c1c(-c2ccccc2)c2oc3ccccc3c2[nH]c1=O	Autofluor 339 3.6, DPM-DC inhibit active
CCOc1ccccc1CN1CCN(S(=O)(=O)CC)CC1	Spn MK inh 58.0
CCOC(=O)c1sc(C)c(C(N)=O)c1NC1=NCCCCC1	Autofluor 339 2
COc1ccc(C2C=C(c3cccs3)Nc3nc(CCCO)nn32)cc1 (configuration not stated)	Autofluor 339 3.9 (not shown: DPM-DC inhibit)
Cc1csc(NC(=O)CSc2nnc(-c3ccoc3C)n2Cc2ccco2)n1	none
CCN(CC)S(=O)(=O)c1ccc2oc(C(=O)Nc3ccc(OC)cc3OC)c(C)c2c1	none
Cc1ccc(C)c2[nH]c(=O)c(CN(Cc3ccco3)S(=O)(=O)c3ccc4c(c3)OCCO4)cc12	none
CC(C)Cc1nc(NCCN2CCOCC2)c(C#N)c2c1COC(C)(C)C2	none
Cc1ccc(OCC(=O)Nc2ccc(-c3nc4ncccc4o3)cc2)c(C)c1	Autofluor 339 2.2 (not shown: DPM-DC inhibit)
O=C(Nc1ccccc1C(=O)NCc1ccco1)c1ccco1	none
CCC(=O)N(Cc1ccc2c(c1)OCO2)Cc1cc2cc(OC)ccc2[nH]c1=O	none
COc1cc2cc(C(=O)Nc3ccccc3)c(N)nc2cc1OC	Autofluor 339 2.3 (not shown: DPM-DC inhibit)
COc1ccc2[nH]c(=O)c(CN(C(=O)NC3CCCCC3)C3CCCCC3)cc2c1	Autofluor 339 2.8
COCCCNC(=O)c1ccccc1NS(C)(=O)=O	Autofluor 339 3.4 (not shown: DPM-DC inhibit)
COc1ccccc1S(=O)(=O)n1cc(Cc2ccccc2)c(N)n1	none
Cc1ccc2cc3c(NC(=O)CC(C)C)nn(C)c3nc2c1	none
Cn1c(NC(=O)c2cccs2)c(-c2cccs2)c(=O)c2ccccc21	none
O=C(CSc1nnc(-c2ccccn2)n1Cc1ccccc1)Nc1ccc2c(c1)OCO2	none
Cc1sc2ncn(CC(=O)OC(C)C(=O)NC(C)(C)C)c(=O)c2c1C (configuration not stated)	none
CCOC(=O)c1[nH]c2ccc(OC)cc2c1NC(=O)OC	Autofluor 339 3.6 (not shown: DPM-DC inhibit)
CCc1nnc(NC(=O)CSc2nnc(-c3ccccc3NC(=O)c3ccccc3)o2)s1	Autofluor 339 2.1
OCCNc1nc(N2CCN(Cc3ccccc3)CC2)nc2ccccc12	Autofluor 339 2
Nc1ccc2nn(-c3cccc4ccccc34)nc2c1	Autofluor 339 2.2 (not shown: DPM-DC inhibit)
C=CCN1C(=O)C(O)=C(C(C)=O)C1c1ccccc1F (configuration not stated)	none
O=C(Nc1ccc(-c2nc3ccccc3o2)c(O)c1)c1cc(-n2cnnc2)ccc1Cl	Autofluor 339 3.9 (not shown: DPM-DC inhibit)
O=C(CSc1nnc(Cc2ccccc2)n1-c1ccc(Cl)cc1)N1CCOCC1	none
COC(=O)c1ccccc1NC(=O)c1cc(-c2cccc(OC)c2)on1	none
Cc1ccnc(SCCn2c(N3CCOCC3)nc3c2c(=O)n(C)c(=O)n3C)n1	none
Cc1ncoc1C(=O)Nc1nccs1	none
CCOC(=O)Cc1c(C)nc(-c2ccccc2)[nH]c1=O	none
Cc1sc(NC(=O)CSc2nc(N)n(CC(=O)c3ccccc3)n2)c(C#N)c1C	none
CC1(C)Oc2ccc3ccc(=O)oc3c2-c2cnoc21	Autofluor 339 2.2 (not shown: DPM-DC inhibit)
CCCS(=O)(=O)N1CCc2cc(OC)c(OC)cc2C1	none
CCOC(=O)c1cc2c(=O)n3cccc(C)c3nc2n(C)c1=N	none
O=C1c2oc3ccccc3c(=O)c2C(c2ccc(Br)cc2)N1c1ncccn1 (configuration not stated)	none
Cc1ccc2cc(-c3noc(C(C)(C)C)n3)c(=O)[nH]c2c1	Autofluor 339 3.9
O=C(O)c1cc(=O)c2c(OCC(O)COc3cccc4oc(C(=O)O)cc(=O)c34)cccc2o1	none
CCOC(=O)CC1(C)NC(=O)c2c(C)sc(C(=O)OCC)c2N1 (configuration not stated)	Autofluor 339 3.9 (not shown: DPM-DC inhibit)
Cn1c(CCNC(=O)c2ccccc2F)nnc1SCc1nc2ccccc2c(=O)[nH]1	none
CC(C)(C)n1nnnc1C(c1cccs1)N1CCCc2ccccc21 (configuration not stated)	none
COCCCNc1oc(COc2ccc(Cl)cc2Cl)nc1C#N	none
CN(C)C(=O)N1CCCC(C(=O)NCc2cccs2)C1 (configuration not stated)	none
CCOc1cc(N2CCOCC2)c(OCC)cc1NS(=O)(=O)c1ccc(Cl)s1	none
CCOC(=O)N1CCN(C(=O)COc2ccc3c(c2)C(=O)CC2(CCN(C(C)=O)CC2)O3)CC1	Autofluor 339 5.05 (not shown: DPM-DC inhibit)
Clc1ccccc1-c1nn2c(Cn3cnc4ccccc43)nnc2s1	none
CCOC(=O)c1cc2sc(C)cc2n1CC(=O)N1CCN(C(=O)c2ccco2)CC1	Spn MK inh 42
Cc1ccc2[nH]c3c(N4CCOCC4)ncnc3c2c1	Autofluor 339 2.5 (not shown: DPM-DC inhibit)
CCOC(=O)N1CCC(N2Cc3cccc(C(=O)NCc4ccccn4)c3C2=O)CC1	none
CCC(=O)c1cc2c(C)cc(=O)oc2c(C)c1O	none
CCOc1ccc2oc(-c3ccccc3)c(C(=O)N3CCN(CCO)CC3)c2c1	Autofluor 339 3.4 (not shown: DPM-DC inhibit)
Cc1ccc(Nc2nnc(SCC(=O)NCc3ccco3)s2)cc1	none
CC1(C)CC(n2c(NCCO)nc3c(c2=O)C2(CCCC2)Cc2ccccc2-3)CCO1 (configuration not stated)	Autofluor 339 2.05 (not shown: DPM-DC inhibit)
c1ccc(-c2oc3ncnc(NCCN4CCOCC4)c3c2-c2ccccc2)cc1	Autofluor 339 2
N#Cc1nc(-c2ccco2)oc1NCc1cccnc1	Autofluor 339 2.07
c1ccc2sc(-c3ccc4c(c3)OCO4)nc2c1	Autofluor 339 2.1 (not shown: DPM-DC inhibit)
CCNC(=O)c1cc2c(=O)n3cccc(C)c3nc2n(CCc2ccccc2)c1=N	Autofluor 339 2.3 (not shown: DPM-DC inhibit)
CC1CCN(CCCNC(=O)Cc2c(C(=O)O)n(C)c3ccccc23)CC1	none
O=C(O)CCc1ccc(-c2ccccc2)n1CC1CCCO1 (configuration not stated)	Autofluor 339 4 (not shown: DPM-DC inhibit)
CCCCn1c2nc3ccccc3nc2c2c(=O)n(CC(C)C)cnc21	none (no result: DPM-DC inhibit)
COc1ccc(S(=O)(=O)NCC(=O)N(CC(=O)NCC2CCCO2)c2c(C)cccc2C)cc1 (configuration not stated)	none
Brc1ccccc1-c1nnc2sc(-c3ccc4c(c3)OCCO4)nn12	Autofluor 339 2
COCCNc1oc(-c2ccc(C)cc2)nc1C#N	Autofluor 339 2.5 (not shown: DPM-DC inhibit)
COc1cc2[nH]c(=O)n3nc(-c4ccccc4)nc3c2cc1OC	Autofluor 339 2.1 (not shown: DPM-DC inhibit)
COc1ccc2[nH]c(=O)c(C(c3nnnn3CC3CCCO3)N3CCc4ccccc4C3)cc2c1 (configuration not stated)	Autofluor 339 3
